In ChEMBL document CHEMBL4513142, “CO-ADD screening of Indiana University - Purdue University Indianapolis (USA) compounds”:
Where “and” joins values, the source holds several entries; their conditions need not be identical. Identical values can stand only once. Potency and affinity values are given separately.

Experiments:
Klebsiella pneumoniae = conditions: Concentration 32 ug.mL-1, ASSAY_TEST Inhibition of Bacterial Growth, detection method Absorption (OD600), MEDIA CAMHB, plate type 384well, NBS, CORNING #3640, time 18 hr
Candida albicans = conditions: 32 ug/mL
Cryptococcus neoformans = conditions: Concentration 32 ug.mL-1, ASSAY_TEST Inhibition of Fungal Growth, detection method Resazurin, Absorption (OD600-OD570), plate type 384well, NBS, CORNING #3640

| Compound | Inhibition (Klebsiella pneumoniae) | Inhibition (Candida albicans) | Inhibition (Cryptococcus neoformans) | Inhibition (Klebsiella pneumoniae; 32 ug/mL) | Inhibition (Cryptococcus neoformans; 32 ug/mL) |
| --- | --- | --- | --- | --- | --- |
| CCCNC(=O)C(Cc1ccccc1)NC(=O)c1ccc(F)cc1 (stereo not given) | 15.24% | 2.91% | -7.35% | – | – |
| [C-]#[N+]c1ccc(C(=O)NC(Cc2ccccc2F)C(=O)NCCC)cc1 (stereo not given) | 8.88% | 1.53% | -7.85% | – | – |
| NC(Cc1ccc(F)c(F)c1)C(=O)O.O=C(O)C(F)(F)F (stereo not given) | – | 1.67% and -0.02% | – | 7.21% and 5.15% | -13.22% and -14.09% |
| [C-]#[N+]c1ccc(C(=O)NC(CC#C)C(=O)NCCC)cc1 (stereo not given) | 15.5% | 4.37% | -8.61% | – | – |
| CC(C)[C@H](NC(=O)c1cccc(C(F)(F)F)c1)C(=O)O | – | 7.7% and 10.5% | – | -0.42% and 3.74% | -6.26% and -6.2% |
| O=C(N[C@@H](Cc1ccccc1)C(=O)O)C1CCCCC1 | – | – | – | 1.14% and 5.62% | -13.27% and -11.08% |
| NC(=O)[C@H](Cc1ccccc1)NC(=O)c1c(F)c(F)c(F)c(F)c1F | – | 3.95% and 8.52% | – | 8.47% and 11.14% | -9.93% and -7.63% |
| O=C(NC(CCCc1ccccc1)C(=O)O)c1cccc2ccccc12 (stereo not given) | – | 4.21% and 5.17% | – | 4.24% and 7.53% | -11.3% and -10.65% |
| CC(C)C[C@H](NC(=O)c1ccc(Cl)cc1Cl)C(N)=O | – | 4.49% and 5.39% | – | 14.05% and -7.39% | -13.33% and -10.52% |
| NC(Cc1ccccc1F)C(=O)O.O=C(O)C(F)(F)F (stereo not given) | – | 2.11% and 3.25% | – | -4.61% and -3.52% | -7.08% and 0.99% |
| NC(Cc1cccc(F)c1)C(=O)O.O=C(O)C(F)(F)F (stereo not given) | – | 1.58% and 1.27% | – | 0.53% and 0.81% | -7.68% and -3.4% |
| Cc1ccc(C(=O)NC(Cc2cc(F)c(F)cc2F)C(=O)O)cc1 (stereo not given) | – | 4.99% and 4.52% | – | 7.96% and 13.51% | -10.86% and -7.35% |
| COc1cc(C(=O)N[C@@H](CC(C)C)C(=O)O)ccc1O | – | 4.13% and 6.65% | – | 1.29% and 3.72% | -7.3% and -10.82% |
| NC(=O)[C@@H]1CCCN1C(=O)c1ccccn1 | – | 8.62% and 7.92% | – | 13.57% and 8.38% | -5.72% and -3.53% |
| C[C@H](NC(=O)c1ccccc1Cl)C(=O)O | – | 4.87% and 8.5% | – | -1.23% and -3.38% | -5.22% and -11.03% |
| [C-]#[N+]c1ccc(C(=O)NC(Cc2ccc(F)cc2)C(=O)NCCC)cc1 (stereo not given) | 14.12% | 5.24% | -1.72% | – | – |
| NC(Cc1ccc(F)cc1)C(=O)O.O=C(O)C(F)(F)F (stereo not given) | – | 1.28% and -0.06% | – | 1.77% and -4.38% | 6.08% and -8.37% |
| NC(=O)[C@H](Cc1ccccc1)NC(=O)c1cccnc1 | – | 6.63% and 4.08% | – | 15.19% and 20.47% | -3.63% and -8.29% |
| CCCNC(=O)C(Cc1ccccc1C)NC(=O)c1ccc(C(F)(F)F)cc1 (stereo not given) | 12.54% | 0.78% | -3.03% | – | – |
| NC(Cc1ccccc1I)C(=O)O.O=C(O)C(F)(F)F (stereo not given) | – | 4.55% and 4.79% | – | 3.96% and 4.88% | -7.57% and -7.31% |
| [C-]#[N+]c1ccc(C(=O)NC(CC=C)C(=O)NCCC)cc1 (stereo not given) | 4.31% | 3.05% | -8.98% | – | – |
| O=C(Cc1cccc(Br)c1)N[C@@H](Cc1ccccc1)C(=O)O | – | – | – | 7.39% and -2.64% | -5.52% and -8.87% |
| Cc1ccc(C(=O)NC(Cc2ccc(F)cc2)C(=O)O)cc1 (stereo not given) | – | – | – | -11.12% and 7.59% | -14.35% and -11.02% |
| Cc1ccc(C(=O)NC(Cc2ccccc2C#N)C(=O)O)cc1 (stereo not given) | – | – | – | 10.82% and 9.51% | -6.48% and -6.82% |
| O=C(NC(Cc1ccc(Cl)nc1)C(=O)O)c1ccccc1 (stereo not given) | – | 3.67% and 3.1% | – | 9.49% and 7.67% | -7.31% and -8.02% |
| CCCNC(=O)C(Cc1ccccc1)NC(=O)Cc1ccccc1 (stereo not given) | 14.33% | 5.66% | -5.77% | – | – |
| CC(C)C[C@H](NC(=O)c1cccnc1)C(N)=O | – | – | – | 3.3% and -1.43% | -4.01% and -5.8% |
| [C-]#[N+]c1ccc(C(=O)NC(Cc2ccc(C(F)(F)F)cc2)C(=O)NCCC)cc1 (stereo not given) | 13.54% | 5.79% | -3.04% | – | – |
| CCCNC(=O)C(Cc1ccc(F)cc1)NC(=O)c1ccccc1 (stereo not given) | 12.41% | 2.54% | -4.63% | – | – |
| [C-]#[N+]c1ccc(C(=O)NC(CC)C(=O)NCCC)cc1 (stereo not given) | 12.56% | -0.99% | -4.7% | – | – |
